# Screening results from PubChem BioAssay.
# D1 antag: human D1 dopamine receptor antagonism. HEK293 TREx D1 cells, calcium flux, dopamine EC80; stronger effect = lower value. activity change, negative = inhibition, % at 10 µM. hit rate 3.2% among 360,000. AID 504652; in the data active = activity change below about -30%; also: % is scaled to controls: 0 for no effect and ±100 for the full control effect
#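 Inducible Hek293 Trex D1 cells (tetracycline, overnight, 30 C). Calcium dye 30–90 min RT. Antagonist mode: EC80 dopamine added after 180 s compound read.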
# TRHR agonist: TRH receptor (human) agonism. P34981. activation, % at 2 µM. AID 493084. TRHR cells, calcium flux fluo-8, FDSS agonist mode. hit rate 0.18% among 360,000; also: 0% is about no effect
# Target sequence (P34981 whole entry, looked up): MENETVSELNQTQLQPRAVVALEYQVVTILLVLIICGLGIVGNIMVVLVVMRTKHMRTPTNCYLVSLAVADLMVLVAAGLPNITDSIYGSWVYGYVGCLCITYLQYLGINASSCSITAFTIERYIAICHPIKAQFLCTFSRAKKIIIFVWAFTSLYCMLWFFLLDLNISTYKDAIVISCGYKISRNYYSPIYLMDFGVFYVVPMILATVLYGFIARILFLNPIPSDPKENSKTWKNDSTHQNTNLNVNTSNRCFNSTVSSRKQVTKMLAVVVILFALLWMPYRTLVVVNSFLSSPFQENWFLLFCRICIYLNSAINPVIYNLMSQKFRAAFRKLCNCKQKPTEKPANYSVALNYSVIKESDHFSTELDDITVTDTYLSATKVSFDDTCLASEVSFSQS
#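 TRHR-expressing cells loaded with fluo-8 calcium dye; 23 nL library compound pin-transferred, kinetic FDSS fluorescence (Ex 480/Em 530) recorded about 180 s for agonist-induced calcium release, before a 10 nM TRH EC20 addition for potentiator mode.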
# TRHR PAM: TRH receptor (human) allosteric enhancement | enhancement, % at 2 µM | TRHR cells, fluo-8 calcium fluorescence, EC20 TRH enhancement | AID 493056 | hit rate 0.66% among 360,000; in the data active = enhancement above about 30%; also: 0% is about no effect
#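 TRHR-expressing cells loaded with fluo-8 calcium dye were read kinetically (ex 480/em 530) during compound addition, then stimulated with an EC20 of TRH (10 nM final). Enhancement of the Gq-mediated intracellular calcium response was scored.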
# D1 ag: agonists of human D1 dopamine receptor; HEK293 T-REx D1 cells, calcium flux, agonist mode; hit rate 1% among 360,000; activation, % at 2 µM; P21728; also: 0% is about no effect
#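 Tetracycline-induced HEK293 TREx D1 cells, force-coupled to calcium signalling, were dye-loaded with a no-wash calcium kit. Compound was pin-added after a 10 s baseline. Fluorescence was read kinetically at 1 cycle/s for 180 s, with calcium rises flagged as agonism.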
# D1 PAM: enhances dopamine response at the human D1 receptor; P21728; HEK293 TREx D1 cells, calcium flux, dopamine EC20 potentiation; potentiation, % at 10 µM; hit rate 0.036% among 360,000; AID 504651; in the data active = potentiation above about 30%; also: 0% is about no effect
# * marks the source's active call; other numbers are inactive results; · = not tested or not shown. Hits are enriched below; roughly 4.7% of the tested compounds scored in any of these assays. Rule as the data show it, unless noted: active = activation above about 30%; inactive = the rest.
SMILES,D1 antag,TRHR agonist,TRHR PAM,D1 ag,D1 PAM
COc1ccc(N2CCN(C(=S)Nc3ccccc3)CC2)cc1,-10.9,0.2,-4.4,-2.1,10.7
CC(=O)c1c(Cl)nc2ccc(Br)cc2c1-c1ccccc1,3.2,-0.1,35.0*,2.1,7.8
N#Cc1c(-c2ccccc2)cc(-c2ccccc2)nc1SCC(O)CS(=O)(=O)Cc1ccc(Cl)cc1 (centres undefined),-4.0,0.1,0.7,3.2,-0.7
CC1CCN(C(=S)c2ccc(O)cc2)CC1,-75.4*,-0.5,-2.5,0.7,-12.5
O=C(NCCN1CCN(c2ccccc2)CC1)C1CCN(S(=O)(=O)N2CCOCC2)CC1,-10.6,0.3,-2.9,1.7,3.6
Cc1cc(C)n2c(SCc3ccc(Cl)cc3Cl)nnc2n1,8.5,-0.4,7.9,41.6*,9.9
Cc1cc(/C=C2\C(=N)N3N=C(c4ccco4)SC3=NC2=O)c(C)n1Cc1ccccc1,-39.1*,5.5,-13.8,37.6*,3.2
CCOc1ccccc1CNC(=O)c1cc(-c2ccc(C)c(C)c2)nc2ccccc12,27.1,0.2,1.7,3.8,0.1
COc1ccc(OC)c(Nc2nc(-c3cccs3)cs2)c1,14.9,0.5,-3.1,0.4,-1.6
CCOc1ccc(-n2c(SCC(=O)N3CCCc4ccccc43)nc3c([nH]c4ccccc43)c2=O)cc1,-8.0,0.2,2.7,1.1,-0.9
Cc1ccc(NC(=O)CN2C(=O)CSc3ccc(S(=O)(=O)N(C)C)cc32)cc1C,-4.0,0.9,-1.1,2.9,3.2
CC(C)(C)c1ccc(C(=O)NC(=S)NNC(=O)c2cccs2)cc1,156.2,33.6*,6.8,366.6*,29.1
CN1CCN(CCCN2c3ccccc3Sc3ccc(S(=O)(=O)N(C)C)cc32)CC1,-93.8*,4.7,-0.7,52.4*,-0.8
CCOc1ccccc1NC(=O)Cn1cc(C(=O)c2cccc(OC)c2)c(=O)c2ccc(C)nc21,18.7,-0.2,-5.1,2.0,-0.6
CCOc1ccccc1CNC(=O)c1cc2oc3ccccc3c2n1CC,-42.8*,0.5,-3.5,1.1,-6.3
Cc1ccc(S(=O)(=O)N/N=C/c2c[nH]c3ccccc23)cc1,-49.0*,-0.2,4.3,9.2,-7.7
Cc1ccc2nc(-c3cc(NC(=O)/C=C/c4ccccc4)ccc3Cl)oc2c1,-9.8,0.3,17.4,4.6,-1.4
COc1ccc(S(=O)(=O)n2cccc2)cc1OC,-34.5*,-0.7,3.5,2.2,-5.6
CCOc1ccccc1NC(=O)Cn1c(=O)n(Cc2ccccc2)c(=O)c2c(C)c(C)sc21,3.1,1.1,-3.3,2.4,1.1
Cc1ccccc1CNC(=O)CCSCc1cnn(-c2ccccc2)c1-n1cccc1,2.6,0.0,2.3,2.6,-0.8
O=C(CN1CCN(C2CCCCC2)CC1)c1ccc2cc[nH]c2c1,-36.0*,0.2,-1.7,1.5,4.2
CN(CCc1nc2ccc(Cl)cc2[nH]1)Cc1nc(CC2CC2)no1,3.0,-3.5,34.9*,-0.2,4.8
COc1ccc(C(=O)Nc2ccc(C(=O)N3CCOCC3)cc2)cc1OC,-1.1,0.0,32.3*,2.8,13.3
CC(=O)Nc1ccc(Sc2ncccc2C(=O)Nc2ccc(OC(F)(F)F)cc2)cn1,-60.0*,0.2,4.4,115.3*,18.6
Cc1ccccc1-n1nnnc1SCc1csc(-c2ccccc2)n1,-34.5*,0.9,-4.9,12.2,-10.0
SMILES,D1 antag,TRHR agonist,TRHR PAM,D1 ag,D1 PAM
CCOc1ccc(CNC(=O)Nc2ccc3c(c2)N(C)C(=O)c2ccccc2S3)cc1,8.6,0.3,-1.9,4.8,-1.3
S=C(NC1CCCC1)N1CCN(C/C=C/c2ccccc2)CC1,-35.6*,-1.3,4.9,16.0,-9.7
Cc1cc(NC(=O)c2oc3c(c2C)-c2[nH]ncc2CC3)ccc1Br,-13.4,0.0,4.5,2.2,-1.6
O=C(Cn1ncc2c([nH]c3ccccc32)c1=O)NCc1cccc(Cl)c1,-2.9,1.2,11.9,4.0,-2.5
O=C(Nc1cccnc1)c1ccccc1Oc1ccccc1,-21.9,0.0,-3.1,-0.4,-3.0
Cc1ccc(S(=O)(=O)N(Cc2ccc(F)cc2)Cc2ccco2)cc1,-33.0*,1.0,-7.0,7.7,-9.7
CCNC(=O)C1CCCN(c2nnc(C)c3c(C)n(-c4ccc(C)cc4)nc23)C1 (centres undefined),1.8,-0.6,1.8,3.7,-0.9
CCC(=O)NC(c1cccc(C)c1)c1cc(Cl)c2cccnc2c1O (centres undefined),9.6,5.0,6.2,23.1,-2.6
O=C(CCCc1ccccc1)NC1CCSC1=O (centres undefined),0.8,-0.1,-3.0,-0.2,1.5
O=C(NC(=S)Nc1ccccc1Br)c1ccc2c(c1)OCO2,25.1,0.3,-0.4,8.1,-2.1
C/C(=N/NC(=O)c1ccc2c(c1)OCCO2)c1ccc([N+](=O)[O-])cc1,-52.0*,-0.8,-3.5,1.2,-7.8
CCn1c(Oc2ccccc2C)nc2c1c(=O)n(C)c(=O)n2C,-4.2,-2.0,-3.3,4.5,3.0
Cc1cc(C)nc(SCC(=O)Nc2cccc(S(=O)(=O)N(C)C)c2)n1,-30.5*,-0.5,21.8,7.2,-13.6
COc1ccc2sc(N(Cc3cccnc3)C(=O)CCc3ccccc3)nc2c1,·,-0.7,11.7,33.6*,-1.6
O=C(Cc1ccccc1)N/N=C/c1ccc(-c2ccc([N+](=O)[O-])cc2)o1,-53.9*,4.8,-0.5,5.2,-8.9
c1ccc(COc2ccc(OCCCNC3CCCC3)cc2)cc1,-25.8,3.4,0.4,34.9*,1.0
CCCCCOc1ccc(NC(=O)Cn2c(-c3cncs3)nc3ccccc32)cc1,0.4,0.3,1.1,-1.0,0.2
Cn1c(=O)c2c(SCC(=O)NCc3ccc(F)cc3)nc(-c3ccccc3Cl)nc2n(C)c1=O,-7.7,0.1,3.0,0.7,-0.2
O=S(=O)(Nc1ccc(Cc2ccncc2)cc1)c1ccc(Br)cc1,-73.4*,2.1,4.0,11.5,-7.0
O=C(NCCCN1CCOCC1)c1ccc(/C=C2\Oc3ccccc3N(Cc3ccccc3F)C2=O)cc1,0.1,1.6,0.9,22.3,2.2
Cc1ccc(/C=N/N2CCCCC2)o1,5.6,0.5,0.5,2.9,-1.3
O=C1Cc2cc(NS(=O)(=O)c3ccc([N+](=O)[O-])cc3)cc3c2N1CCC3,-32.3*,-0.7,-2.3,1.2,-2.0
